Reference: the antibiotic and cytotoxicity screens of Wong et al. (2023)
Out of some 39,000 compounds screened, about 3,300 (8.5%) were called active. For the sample, actives were picked, then their nearest neighbours and some compounds at random.

test system: HepG2; assay: cytotoxicity call (relative viability < 0.9); conditions: 10 µM

Row | Structure (SMILES) | cytotoxicity call
1 | CC(C)CNc1nc(=O)cn[nH]1 | active
2 | CC(C)CC#Cc1ccc2c(c1)O[C@@H](CN(C)S(=O)(=O)c1ccc(F)cc1)[C@H](C)CN([C@H](C)CO)S2(=O)=O | inactive
3 | C[C@@H]1CN([C@@H](C)CO)C(=O)c2cc(Br)cnc2O[C@@H]1CN(C)S(=O)(=O)c1ccccc1 | inactive
4 | CCCCOC(=O)c1ccc(O)cc1 | inactive
5 | COc1ccc(S(=O)(=O)Nc2ccc3c(c2)C(=O)N([C@H](C)CO)C[C@@H](C)[C@@H](CN(C)CC2CC2)O3)cc1 | inactive
6 | C[C@@H]1CCCCO[C@@H](CN(C)CC2CCCCC2)[C@@H](C)CN([C@@H](C)CO)C(=O)c2cc(NC(=O)Cc3ccccc3)ccc2O1 | inactive
7 | O=C(C[C@H]1CC[C@H]2[C@@H](COC[C@@H](O)CN2S(=O)(=O)c2cccc(F)c2)O1)NCCCN1CCOCC1 | inactive
8 | CC(C)c1cc(C(C)C)c(CC(=O)NS(=O)(=O)Oc2c(C(C)C)cccc2C(C)C)c(C(C)C)c1 | active
9 | C[C@@H]1CN([C@@H](C)CO)C(=O)c2cccc(NC(=O)Nc3ccccc3)c2O[C@H]1CN(C)Cc1ccc(-c2ccccc2)cc1 | inactive
10 | C[C@@H]1CCCCO[C@@H](CN(C)C)[C@H](C)CN([C@H](C)CO)C(=O)c2cc(NC(=O)Nc3ccc(C(F)(F)F)cc3)ccc2O1 | inactive
11 | CC(=O)OC1CC(OC(C)=O)C2(C)C(CC(O)C3(C)C2CCC2(C)C(c4ccoc4)OC(=O)C4OC423)C1(C)C (stereo unspecified) | inactive
12 | O=C(Nc1ccc(C(F)(F)F)cc1)Nc1ccc2c(c1)[C@H]1C[C@@H](CC(=O)N3CCc4ccccc4C3)O[C@H](CO)[C@H]1O2 | active
13 | COC(=O)C=CC(=O)OC | active
14 | CCCN(C)C[C@@H]1OCCCC[C@H](C)Oc2ccc(NC(=O)NC3CCCCC3)cc2C(=O)N([C@@H](C)CO)C[C@@H]1C | inactive
15 | O=C(NCC(O)CO)c1c(I)c(C(=O)NCC(O)CO)c(I)c(N(CCO)C(=O)CO)c1I (stereo unspecified) | active
16 | Cc1noc(C)c1S(=O)(=O)Nc1ccc2c(c1)C(=O)N([C@@H](C)CO)C[C@@H](C)[C@H](CN(C)S(C)(=O)=O)OCCCC[C@@H](C)O2 | inactive
17 | COc1ccc(CN(C)C[C@@H]2Oc3ccc(NC(=O)Cn4cnnn4)cc3CC(=O)N([C@@H](C)CO)C[C@@H]2C)cc1 | inactive
18 | CCN1C[C@]23CN(C(=O)c4cnccn4)C[C@@H](C[C@H]2S1(=O)=O)O3 | inactive
19 | C[C@@H]1CN([C@H](C)CO)C(=O)c2cc(NC(=O)Nc3ccc(C(F)(F)F)cc3)ccc2O[C@@H]1CN(C)Cc1ccccc1 | active

Row | Structure (SMILES) | cytotoxicity call
20 | CCOC(=O)C[C@H]1CCCNC1 | inactive
21 | C[C@@H]1CN([C@@H](C)CO)S(=O)(=O)c2ccc(C#Cc3ccc(F)cc3)cc2O[C@@H]1CN(C)C(=O)CN(C)C | inactive
22 | Cc1noc(C)c1S(=O)(=O)N(C)C[C@H]1Oc2c(NC(=O)C3CCCCC3)cccc2C(=O)N([C@H](C)CO)C[C@H]1C | inactive
23 | C[C@H]1CCCCO[C@@H](CN(C)CC2CCCCC2)[C@@H](C)CN([C@@H](C)CO)C(=O)c2cc(NC(=O)Nc3cccc4ccccc34)ccc2O1 | active
24 | C[C@@H]1CN([C@H](C)CO)C(=O)c2cc(NC(=O)c3ccccc3)ccc2O[C@@H](C)CCCCO[C@H]1CN(C)S(=O)(=O)c1ccc(F)cc1 | active
25 | N=C(NO)NCC[C@H](N)C(=O)O | inactive
26 | C[C@H]1CN([C@@H](C)CO)C(=O)c2cccc(NC(=O)Nc3ccccc3)c2O[C@@H]1CN(C)Cc1ccc(C(=O)Nc2ccccc2N)cc1 | inactive
27 | C[C@@H]1CCCCO[C@H](CN(C)C(=O)Nc2ccc(F)cc2)[C@H](C)CN([C@@H](C)CO)C(=O)c2cc(NS(=O)(=O)c3ccc(F)cc3)ccc2O1 | inactive
28 | C[C@@H]1CCCCO[C@@H](CN(C)Cc2ccc(Cl)c(Cl)c2)[C@@H](C)CN([C@H](C)CO)C(=O)c2cc(NC(=O)Nc3ccccc3)ccc2O1 | inactive
29 | C[C@H](CO)N1C[C@H](C)[C@@H](CN(C)C(=O)Nc2ccc(F)cc2)Oc2ccc(NC(=O)Nc3ccc(C(F)(F)F)cc3)cc2CC1=O | active
30 | COCCOC(=O)N1C(=O)[C@@]2(c3cc(C#CC4=CCCCC4)ccc31)[C@H](c1ccccc1OCCO)N1[C@H](c3ccccc3)[C@H](c3ccccc3)OC(=O)[C@H]1[C@@H]2C(=O)N1CCCCCCC1 | inactive
31 | C[C@@H]1CN([C@H](C)CO)C(=O)c2cc(C#Cc3cccc(F)c3)cnc2O[C@@H]1CN(C)CC1CCOCC1 | inactive
32 | C[C@H]1CN([C@@H](C)CO)C(=O)Cc2cc(NS(=O)(=O)c3cn(C)cn3)ccc2O[C@@H]1CN(C)CC1CCCCC1 | inactive
33 | N#Cc1cn(C2CCCCC2)c(=O)[nH]c1=O | inactive
34 | Cc1noc(C)c1S(=O)(=O)Nc1ccc2c(c1)C(=O)N([C@H](C)CO)C[C@H](C)[C@@H](CN(C)S(=O)(=O)c1cn(C)cn1)OCCCC[C@H](C)O2 | inactive
35 | Cc1noc(C)c1NC(=O)N(C)C[C@H]1Oc2c(NC(=O)c3ccc(-c4nccs4)cc3)cccc2C(=O)N([C@@H](C)CO)C[C@H]1C | inactive
36 | C[C@@H]1CN([C@@H](C)CO)S(=O)(=O)c2ccc(C#Cc3ccncc3)cc2O[C@H]1CN(C)S(=O)(=O)c1ccccc1 | active
37 | C[C@H]1CN([C@@H](C)CO)C(=O)c2cccc(NC(=O)C3CCCCC3)c2O[C@@H]1CN(C)Cc1ccc(C(F)(F)F)cc1 | inactive
38 | C=C(C)C1CCC2(C)CCC3(C)C(CCC4C5(C)CCC(O)C(C)(C)C5CCC43C)C12 (stereo unspecified) | inactive

Row | Structure (SMILES) | cytotoxicity call
39 | Cc1nc[nH]c1CN(C)[C@H](C)C(=O)N(C)C | inactive
40 | C[C@@H]1CN([C@H](C)CO)C(=O)Cc2cc(NC(=O)Nc3ccccc3)ccc2O[C@@H]1CN(C)S(=O)(=O)c1cn(C)cn1 | inactive
41 | C[C@@H]1CN([C@@H](C)CO)C(=O)Cc2cc(NS(=O)(=O)c3ccc(F)cc3)ccc2O[C@@H]1CN(C)Cc1ccc(Oc2ccccc2)cc1 | active
42 | COc1ccc(NC(=O)N[C@H]2CC[C@@H](CCNC(=O)CN3CCOCC3)O[C@@H]2CO)cc1 | inactive
43 | C[C@H](CO)N1C[C@H](C)[C@@H](CN(C)Cc2ccc(C(F)(F)F)cc2)Oc2ccc(NC(=O)Nc3ccc4c(c3)OCO4)cc2CC1=O | inactive
44 | Cc1ccc(S(=O)(=O)N(C)C[C@@H]2OCCCC[C@@H](C)Oc3ccc(NS(=O)(=O)c4ccc(Cl)cc4)cc3C(=O)N([C@H](C)CO)C[C@H]2C)cc1 | inactive
45 | Nc1cccc(OCc2ccccc2)c1 | inactive
46 | C[C@@H]1CN([C@@H](C)CO)C(=O)Cc2cc(NC(=O)CCC(F)(F)F)ccc2O[C@@H]1CN(C)S(=O)(=O)c1cn(C)cn1 | inactive
47 | C[C@H]1CN([C@@H](C)CO)C(=O)c2cccc(NC(=O)C3CC3)c2O[C@H]1CN(C)Cc1ccc2c(c1)OCO2 | inactive
48 | Cn1ccc(C(=O)N2CC[C@@H]3OCCN(S(C)(=O)=O)[C@@H]3C2)n1 | inactive
49 | CNC[C@H]1OCCCC[C@@H](C)Oc2ccc(NC(=O)Nc3ccc(C(F)(F)F)cc3)cc2C(=O)N([C@H](C)CO)C[C@H]1C | inactive
50 | O=c1[nH]c2ccccc2c2ccccc12 | inactive
51 | CC(C)NC(=O)Nc1ccc2c(c1)C(=O)N([C@H](C)CO)C[C@@H](C)[C@@H](CN(C)C(=O)Nc1ccc(C(F)(F)F)cc1)OCCCC[C@@H](C)O2 | active
52 | C[C@@H]1CCCCO[C@@H](CN(C)C(=O)Nc2ccc3c(c2)OCO3)[C@H](C)CN([C@H](C)CO)C(=O)c2cc(NS(=O)(=O)c3ccccc3)ccc2O1 | inactive
53 | O=C(C[C@H]1CC[C@H]2[C@@H](COC[C@H](O)CN2C(=O)Nc2ccc(Cl)cc2)O1)NCCc1ccncc1 | inactive
54 | CN1C(=O)[C@@H]2CN(c3ncccn3)C[C@@H]2C12CCN(S(C)(=O)=O)CC2 | inactive
55 | CN(C)CCOC(C)(c1ccccc1)c1ccccn1.O=C(O)CCC(=O)O (stereo unspecified) | inactive
56 | CO[C@@H]1CN(C)C(=O)c2cc(NC(=O)Nc3ccccc3F)ccc2OC[C@H](C)N(CCC(F)(F)F)C[C@@H]1C | inactive
